The OligoGym collection

Biological target: IFI44L
Assay: pooled miR-30 sensor sort-seq; sequence = guide strand
Conditions: shRNA
Also: reference of the scale not given here.

| Sequence | sensor-assay potency score (higher = more potent) |
| --- | --- |
| TTGAAGTGAAAACCATAGGGAA | -0.486 |
| TAGCATTTTATGGACATTCATG | -1.18 |
| TTGTCTTGAAGAACCTCACTGC | 0.709 |
| TATGTCGTCTAGGTTATCCTTA | 0.221 |
| TTTGTGAACTTGCTTCACTTTT | -0.819 |
| TAATACTTCTTTGTGAACTTGC | 0.781 |
| TTCTTTGTGAACTTGCTTCACT | 0.156 |
| TTATGGACATTCATGACCCGGC | -0.0543 |
| TACTTCTTTGTGAACTTGCTTC | 0.0933 |
| TTTATGGACATTCATGACCCGG | -1.2 |
| TTTCGATAAACGACACACCAGT | -0.943 |

Biological target: IFLTD1
Assay: as above
Conditions: shRNA

| Sequence | sensor-assay potency score (higher = more potent) |
| --- | --- |
| TTGAATAATACTAACCATCTGC | 0.269 |
| TTGAGATATCTTTCTTAGGTTG | -0.851 |
| TAGACAGATAGTAACCAAGAGG | -1.22 |
| TTGTCCATTCACATTTTGCTGG | -0.587 |
| TTGCTCTAAACTTGTCTTGTTC | -0.614 |
| TATAGTTACTCTACTAATCTGA | 0.529 |
| TTGCTTTTCTAGTAGCTGGTTG | -0.208 |
| TAATTTGAGATATCTTTCTTAG | -0.577 |
| TTGTTATACAATCAGGACTTGC | -1.51 |
| TTTTCCACTCTGGAACAGCTAC | -0.846 |
| TCTTCTTTTTCTTAGACCCTGA | -0.319 |
| TAAGTTTCTTTGAATCACCAAA | -0.981 |

Biological target: IFNA17
Assay: as above
Conditions: shRNA

| Sequence | sensor-assay potency score (higher = more potent) |
| --- | --- |
| TTCCAGGTTATTCAGTTGCTGG | -1.21 |
| TCTTCTGGAACTGGTTGCCATC | -1.69 |
| TCTGAGGCAGATCACAGCCTAG | -1.69 |
| TCTTCCATCCCAACCTCCTGTA | -0.396 |
| TTCTCTGTTAGATAAAGAGTGA | -0.598 |
| TATCACACATGCTTCCAGGTTA | 0.103 |
| TATTTTTTGCAAGTTTGTTGAA | -0.556 |
| TTGCTGGTAAAGTTCAGTGGAA | -0.731 |
| TGTATTTCTTCTCTGTTAGATA | -1.15 |
| TAGAGAACAGATGGATTTGTAG | -0.448 |

Biological target: IFT52
Assay: as above
Conditions: shRNA

| Sequence | sensor-assay potency score (higher = more potent) |
| --- | --- |
| TTCATGTTTCACATTTAGCTGC | -0.162 |
| ATATTGATCACTGAACATGTGA | -0.0473 |
| TTCTTCAGTACACTTATTGGTA | -0.369 |
| TGAATCTTCCAATTACTCCGAA | 0.152 |
| TTAATATTGGTGTCAAATCTGG | -0.514 |
| TTTCACATTTAGCTGCTCGTGA | 0.557 |
| TTTGGCATCCTGTTGGTCCTTT | 0.0621 |
